# In PubChem BioAssay (NCATS):
# Results filed as inconclusive are left out. Activity calls are given as the source filed them. Calls follow the shape of the dose curve; as a rule, active = well fitted inhibition curve with a large enough effect; inconclusive = small, poorly fitted or top-dose-only effect; inactive = no such curve, though single readings can be large or run the other way. Where a SMILES comes first, the peptide text is derived from it. Bridges are numbered along the chain shown (N, C = ends). [ ]: non-standard residue; d: D form. hArg = N=C(N)NCCCC[C@H](N)C(=O)O; Mpa = O=C(O)CCS
# Assay: S16 Schwann cell PMP22 intronic element firefly luciferase assay (AID 624032);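 also: plate controls were DMSO for no effect and PTC124 positive control mean for full effect; nearly all actives have a fitted effect of over 30% in size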
# Conditions: S16 rat Schwann cells, PMP22 element FLuc, 24 h; series mostly up to 57.5 µM; activity change, negative = inhibition: at the top concentration
# In short: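 Rat S16 Schwann cells stably carrying a PMP22 intronic element-driven Fluc reporter were seeded overnight, then exposed to compounds for 24 h at 37 °C. Luminescence was normalized to PTC124 (positive control) and DMSO (0% activity).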
row,Structure (SMILES),"activity change, negative = inhibition"
1,O=C(O)CCCc1ccccc1,2.87% (inactive)
2,O=c1[nH]cnc2nc[nH]c12,-10.6% (inactive)
3,Cc1cccc(C)c1NC(=O)CC12CCCN1CCC2,2.81% (inactive)
4,CCc1cccc(CC)c1NC(=O)CN(CC(=O)O)CC(=O)O,25.9% [at 25.7 µM] (inactive)
5,C[N+](C)(C)CC[N+]1(C)Cc2c(Cl)c(Cl)c(Cl)c(Cl)c2C1,-9.03% (inactive)
6,Cn1c([N+](=O)[O-])cnc1COC(N)=O,33.8% (inactive)
7,CN1C[C@@H]2C[C@H]1CN2c1cc2c(cc1F)c(=O)c(C(=O)O)cn2C1CC1,-5.86% (inactive)
8,Cc1c(I)c(=O)n(-c2ccccc2)n1C,15% (inactive)
9,COc1ccccc1OC(=O)Oc1ccccc1OC,-4.09% (inactive)
10,O=C(O)c1ccc[n+]([O-])c1,4.29% (inactive)
11,CC(=O)OC[C@H]1O[C@@](COC(C)=O)(O[C@H]2O[C@H](COC(C)=O)[C@@H](OC(C)=O)[C@H](OC(C)=O)[C@H]2OC(C)=O)[C@@H](OC(C)=O)[C@@H]1OC(C)=O,9.71% (inactive)
12,CCCCCCCCCCC(CO)CCCCCCCC (configuration not stated),6.06% (inactive)
13,CC(C)CCOC(=O)c1ccc(N(C)C)cc1,209% (inactive)
14,C[C@@H]1O[C@@H](OC[C@H]2O[C@@H](Oc3c(-c4ccc(O)c(O)c4)oc4cc(O)cc(O)c4c3=O)[C@H](O)[C@@H](O)[C@@H]2O)[C@H](O)[C@H](O)[C@H]1O,15.3% (inactive)
15,NC(=O)NS(=O)(=O)c1ccc(N)cc1,18.1% (inactive)
16,CC1CCN(CCCC(=O)c2ccc(F)cc2)CC1,21.6% (inactive)

row,Structure (SMILES),"activity change, negative = inhibition"
1,NS(=O)(=O)c1ccc(C(=O)O)cc1,15.4% (inactive)
2,NC(=O)CCCCC1CCSS1 (configuration not stated),8.33% (inactive)
3,Cc1cc(NC(=O)C2=C(O)c3ccccc3S(=O)(=O)N2C)no1,10.3% (inactive)
4,NS(=O)(=O)c1cc2c(cc1C(F)(F)F)NCNS2(=O)=O,-2.27% [at 25.7 µM] (inactive)
5,CC(C)CCCC(C)CCCC(C)CCCCC(C)CCCC(C)CCCC(C)C (configuration not stated),-1.81% (inactive)
6,OCC(O)CS (configuration not stated),-7.86% (inactive)
7,CNc1c2c(nn1C)CCCC2,6.69% (inactive)
8,CC(N)CCCC(C)(C)O (configuration not stated),24% (inactive)
9,O=C(O)c1ccccc1OP(=O)(O)O,40% (inactive)
10,CN/C(=C\[N+](=O)[O-])NCCSCc1csc(CN(C)C)n1,2.64% [at 25.7 µM] (inactive)
11,NC(=O)[C@@H]1CSSCCC(=O)N[C@@H](CCCCN=C(N)N)C(=O)NCC(=O)N[C@@H](CC(=O)O)C(=O)N[C@@H](Cc2c[nH]c3ccccc23)C(=O)N2CCC[C@H]2C(=O)N1 ([Mpa][hArg]GDWPC-NH2; disulfide 1-7),20.8% (inactive)
12,O=C(O)Cc1cn(-c2ccccc2)nc1-c1ccc(Cl)cc1,-5.68% (inactive)
13,CNCc1ccccc1,-35.2% (inactive)
14,O=C(O)CCC(=O)O,-3.44% (inactive)
15,Cc1cc(-n2nc3ccc(Cl)cc3n2)c(O)c(C(C)(C)C)c1,0.137% (inactive)
16,O=C(NCCCN1CCOCC1)c1ccc(Cl)cc1,22.2% (inactive)
